# Bioassay records (PubChem)
# Shown is part of a subset that was picked to be rich in hits.
# HT1080-NT tox: qHTS for induction of synthetic lethality in tumor cells producing 2HG: qHTS for the HT-1080-NT fibrosarcoma cell line. HT-1080-NT fibrosarcoma viability, CellTiter-Glo ATP luminescence, 48 h. Potency, µM (series often up to 46.1 µM), inactives show at the highest dose activity, negative = less viability, most hits filed as cytotoxic. hit rate 1.6% among 360,000. AID 686970, 2013;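 further: NT is the 2HG producing partner of a matched IDH1 knockdown line; potency means the concentration at half of the fitted maximal effect; 0% = DMSO-treated cells and -100% = media-only wells without cells; nearly all actives have a fitted effect of over 55% in size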
#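 A 48-hour cytotoxicity screen used HT-1080-NT cells plated 2 hours before compound delivery. ATP-based CellTiter-Glo luminescence measured viability, normalized to DMSO and no-cell controls.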
# IL1B secr inh: qHTS for Inhibitors of Inflammasome Signaling: IL-1-beta AlphaLISA Primary Screen. THP-1 LPS/ATP IL-1B secretion, AlphaLISA, 16 h; active compounds read low. activity change, % at 57.5 µM. hit rate 4.7% among 360,000. AID 743279, 2014; in the data active means activity change below about -50%; inconclusive means mostly about -30% to -49%
#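 Secreted IL-1B measured by AlphaLISA bead assay after 16 h compound exposure of THP-1 cells; compounds (final up to 57.5 uM) added 1 h before LPS (250 ng/mL) and ATP (1.25 mM) stimulation; lower signal means less secretion.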
# TDP1 cell noCPT: qHTS for Inhibitors of human tyrosyl-DNA phosphodiesterase 1 (TDP1): qHTS in cells in absence of CPT; DT40 Tdp1-/- hTDP1 cells, no CPT, ATP luminescence, 48 h; Potency, µM (doses to about 46.2 µM), without a hit: at the top dose activity change, negative = growth inhibition, actives largely listed as inhibitors; hit rate 15% among 420,000; AID 686978, 2013; further: potency means the concentration at half of the fitted maximal effect; nearly all actives have a fitted effect of over 55% in size
#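 Readout: luminescence from CellTiter-Glo after 30 min in the dark at RT. Cells: DT40 Tdp1-/- with stable hTDP1, 400/well. Exposure: compounds alone, ≥48 hr, 37 °C.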
# HT1080 IDH1KD tx: qHTS for induction of synthetic lethality in tumor cells producing 2HG: qHTS for the HT-1080-IDH1KD cell line | HT-1080 IDH1 knockdown viability, ATP luminescence, 48 h | Potency, µM (doses to about 46.1 µM), without a hit: at the top dose activity, negative = toxicity, usual class: cytotoxic | hit rate 2% among 360,000 | AID 686971, 2013;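 further: potency means the concentration at half of the fitted maximal effect; 0% = DMSO wells and -100% = cell-free medium wells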
#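 IDH1KD HT-1080 cells, 750/well, RPMI + 5% FBS; compound pinned after 2 h settling; 48 h, 37 °C; CellTiter-Glo luminescence; % activity normalised to DMSO and no-cell wells; curves fitted, classed by r2 and efficacy.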
# 12-LOX inh: Primary qHTS assay for inhibitors of human arachidonate 12S-lipoxygenase (ALOX12): Round 2 | Polyunsaturated fatty acid lipoxygenase ALOX12 (Homo sapiens), P18054 | purified 12hLO, xylenol orange hydroperoxide absorbance | Potency, µM (titrated, usually from 108 µM), for inactives: at the top dose activity change, negative = inhibition, actives largely listed as inhibitors | hit rate 1.1% among 580,000; further: potency means the concentration at half of the fitted maximal effect
# Target sequence (P18054 whole entry, looked up): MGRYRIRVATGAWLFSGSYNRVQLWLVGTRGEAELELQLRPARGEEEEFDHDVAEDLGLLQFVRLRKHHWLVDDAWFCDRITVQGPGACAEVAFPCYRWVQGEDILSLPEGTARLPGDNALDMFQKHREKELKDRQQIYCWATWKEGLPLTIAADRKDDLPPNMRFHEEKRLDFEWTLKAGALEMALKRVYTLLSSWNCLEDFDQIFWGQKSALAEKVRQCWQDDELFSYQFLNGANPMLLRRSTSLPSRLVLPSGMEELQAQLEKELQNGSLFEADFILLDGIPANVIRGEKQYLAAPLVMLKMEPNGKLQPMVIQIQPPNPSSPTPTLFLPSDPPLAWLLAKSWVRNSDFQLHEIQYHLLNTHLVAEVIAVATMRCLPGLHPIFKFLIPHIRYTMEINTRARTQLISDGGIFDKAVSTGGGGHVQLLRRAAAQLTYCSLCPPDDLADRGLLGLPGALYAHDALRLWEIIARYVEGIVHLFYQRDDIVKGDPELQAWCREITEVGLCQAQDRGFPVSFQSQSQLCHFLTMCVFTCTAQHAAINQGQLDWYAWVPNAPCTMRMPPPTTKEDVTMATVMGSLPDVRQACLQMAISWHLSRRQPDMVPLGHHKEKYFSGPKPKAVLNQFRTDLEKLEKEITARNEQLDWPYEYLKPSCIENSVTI
#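 Purified human 12hLO (150 nM final) in 25 mM Hepes, 0.01% Triton X-100, pH 7.0 was preincubated 15 min at room temperature with compound. Then 40 uM arachidonic acid was added, 30 min. Hydroperoxide was read by Fe-XO absorbance ratio 573/405 nm.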
# TDP1 cell CPT: qHTS for Inhibitors of human tyrosyl-DNA phosphodiesterase 1 (TDP1): qHTS in cells in presence of CPT. chicken DT40 Tdp1-/-;hTDP1 cells + 20 nM CPT, ATP luminescence, 48 h. Potency, µM (titrated, usually from 46.2 µM), without a hit: at the top dose activity change, negative = growth inhibition, most hits filed as inhibitors. hit rate 12% among 420,000. AID 686979, 2013; further: potency means the concentration at half of the fitted maximal effect; nearly all actives have a fitted effect of over 55% in size
#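 Chicken DT40 Tdp1-/- cells complemented with human TDP1, 400 cells/well, exposed to compounds plus 20 nM camptothecin for at least 48 h at 37 C; viability read as ATP content by CellTiter-Glo luminescence.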
# * marks the source's active call; other numbers are inactive results; ? = inconclusive; nt = no result shown; [ ] = remark or other dose. Unless noted, the call rests on the fitted dose curve; in most records, active means well fitted curve in the direction sought with a large enough effect; inconclusive means small, poorly fitted or top-dose-only effect, or another doubt; inactive means no such curve, though single readings can be large; an effect the other way counts as inactive or inconclusive. Unless noted, on the % scale 0 is the no-effect control and ±100 the full control effect.
SMILES,HT1080-NT tox,IL1B secr inh,TDP1 cell noCPT,HT1080 IDH1KD tx,12-LOX inh,TDP1 cell CPT
CC(=O)C1=CCC(c2cccc(Cl)c2)N(S(=O)(=O)c2ccc(C)cc2)C1 (stereo not drawn),?,-85*,10µM*,15µM*,-66%,15µM*
CCOC(=O)C1CCN(C(=O)c2cc(-c3ccncc3)cn2Cc2ccc(C)cc2)CC1,nt,nt,nt,nt,16%,nt
O=C(Nc1ccc(C(=O)N2CCCC2)cc1)C1CCC1,-2%,59,-8%,4%,7%,6%
O=C(OCCNc1ncc(C(F)(F)F)cc1Cl)c1ccc(S(=O)(=O)N2CCOCC2)cc1,-3%,7,-4%,9%,27%,-1%
Cc1ccc(C)c(S(=O)(=O)N2CCN(Cc3cc4c(cc3O)OCO4)CC2)c1,9%,-21,-36%,23%,-8%,?
O=C(CCc1nc2cccnc2n1Cc1ccccc1)NCCc1ccc(Cl)cc1,-21%,-4,21µM*,-11%,-6%,?
Cc1ccc(C(=O)N/N=C/c2ccccc2)cc1,nt,nt,nt,nt,-41%,nt
CCn1c(O)c(C=NCc2ccccc2)sc1=S,-1%,-21,?,0%,35%,-25%
COc1ccc(N(C(C)C(=O)N(Cc2ccccc2)Cc2ccccc2)S(C)(=O)=O)cc1 (stereo not drawn),nt,nt,nt,nt,4%,nt
CS(=O)(=O)c1ccc(Cl)c(NC(=O)c2cc(S(=O)(=O)N3CCOCC3)ccc2N2CCCC2)c1,-13%,-20,-17%,0%,-2%,-13%
COc1ccc2cc(C(=O)OC(C)C(=O)NC(C)(C)C)c(C)nc2c1 (stereo not drawn),nt,nt,nt,nt,37%,nt
CN(Cc1ccc(C(=O)NCC(F)(F)F)cc1)C(=O)c1ccc(F)cc1,nt,nt,nt,nt,5%,nt
CCOC(=O)c1c(S(=O)(=O)N2CCCC(C(=O)NCc3ccc(Cl)cc3)C2)c(C)n(C)c1C (stereo not drawn),nt,nt,?,nt,-30%,13µM*
COC(=O)c1ccc(COC(=O)c2c3c(nc4ccccc24)CCCC3)o1,nt,nt,nt,nt,15%,nt
Nc1ccc2ccc(N)cc2c1,nt,nt,nt,nt,5%,nt
Clc1ccc(-c2nnc(Sc3nc4ccccc4o3)c3ccccc23)cc1,11µM*,-104*,16µM*,11µM*,5%,?
Cc1cc(C)c(C(=O)/C=C/C=C/c2ccccc2)c(=O)[nH]1,-3%,-79*,-28%,-3%,?,-23%
COc1cc2c(NC3CCN(C)CC3)nc(N3CCCN(C)CC3)nc2cc1OCCCCCCN(C)C,nt,nt,?,nt,nt,16µM*
CCn1c(C)[n+](Cc2ccccc2)c2ccc(Cl)cc21,-19%,22,12µM*,-2%,?,10µM*
CC(=O)c1c(C)[nH]c(C(=O)NC(C)c2ccccc2)c1C (stereo not drawn),-13%,40,16µM*,-6%,0%,?
CC(C)N1CCC[C@H]1c1nc(-c2ccc(OC3CCCCC3)nc2)no1,nt,nt,nt,nt,0%[176 µM],nt
CCOc1cccc(C2CC(=O)Nc3cc(OC)c(OC)cc32)c1 (stereo not drawn),-6%,9,?,-2%,-23%,?
C[C@H](CO)N1C[C@H](C)[C@@H](CN(C)C(=O)Nc2ccc(C(F)(F)F)cc2)Oc2ccc(NS(=O)(=O)c3cn(C)cn3)cc2C1=O,-12%,8,-14%,-4%,-10%,-13%
COc1ccc(N(Cc2cccs2)C(=O)c2ccco2)cc1,nt,nt,?,nt,?,23µM*
CCOc1ccc(Cl)cc1S(=O)(=O)n1cnc2ccccc21,11µM*,16,4.5µM*,11µM*,?,6.3µM*
